Source: PubChem (National Center for Advancing Translational Sciences (NCATS))
Shown are actives, neighbours in structure and some others; about 4% of the full set was active somewhere.
D1 agonist: Allosteric Agonists of the Human D1 Dopamine Receptor: qHTS | activation, % at 2 µM | HEK293 T-REx D1 cells, calcium flux, agonist mode | AID 504660, 2011 | 1% of 360,000 active; also: 0% is about no effect
Target sequence (P21728 whole entry, looked up): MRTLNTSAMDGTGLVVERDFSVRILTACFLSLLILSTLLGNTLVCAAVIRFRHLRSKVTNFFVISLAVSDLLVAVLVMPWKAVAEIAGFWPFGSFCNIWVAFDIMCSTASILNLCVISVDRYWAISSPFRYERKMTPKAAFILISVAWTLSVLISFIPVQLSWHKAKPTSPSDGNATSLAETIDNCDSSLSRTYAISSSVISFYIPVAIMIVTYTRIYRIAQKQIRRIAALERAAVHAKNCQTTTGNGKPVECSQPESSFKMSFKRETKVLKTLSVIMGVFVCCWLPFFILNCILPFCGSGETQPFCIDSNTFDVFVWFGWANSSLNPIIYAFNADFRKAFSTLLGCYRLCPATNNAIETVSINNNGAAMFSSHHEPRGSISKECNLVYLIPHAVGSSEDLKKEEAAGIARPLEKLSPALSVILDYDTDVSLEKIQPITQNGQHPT
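Agonism was scored from calcium flux recorded over 180 s (1 read/s) after pintool compound addition, following a 10-cycle baseline. Cells were inducible force-coupled HEK293 TREx D1, plated overnight at 30 C and loaded with no-wash calcium dye.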
TRHR PAM: qHTS for Small Molecule Agonists and Allosteric Enhancers of Human TRH Receptor: Primary Screen for Enhancers | TRHR cells, fluo-8 calcium fluorescence, EC20 TRH enhancement | enhancement, % at 2 µM | 0.66% of 360,000 active | AID 493056, 2011; in the data active = enhancement above about 30%; also: 0% is about no effect
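TRHR-expressing cells loaded with fluo-8 calcium dye were read kinetically (ex 480/em 530) during compound addition, then stimulated with an EC20 of TRH (10 nM final). Enhancement of the Gq-mediated intracellular calcium response was scored.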
D1 potentiator: Potentiators of Human D1 Dopamine Receptor: qHTS | D(1A) dopamine receptor (Homo sapiens), P21728 | HEK293 TREx D1 cells, calcium flux, dopamine EC20 potentiation | potentiation, % at 10 µM | 0.036% of 360,000 active; in the data active = potentiation above about 30%; also: 0% is about no effect
Glioma ERSR ind: qHTS for Inducers of the Endoplasmic Reticulum Stress Response (ERSR) in Human Glioma: qHTS. U87-MG GRP78 promoter luciferase reporter, 16 h. AID 602332, 2012. 0.02% of 420,000 active. Potency, µM, inactives show at the highest dose activation, usual class: activators; active = well fitted activation curve with a large enough effect; also: potency is read from the fitted curve at half-maximal effect; series mostly up to about 76 µM; % of control where 0% means no effect; nearly all actives have a fitted effect of over 35% in size
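Stably transfected U87-MG glioma cells carrying a GRP78-based luciferase sensor; 16 h compound incubation. Luminescence end-point read 10 min after Bright-Glo addition at room temperature.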
D1 antagonist: Antagonist of Human D 1 Dopamine Receptor: qHTS. D(1A) dopamine receptor (Homo sapiens), P21728. HEK293 TREx D1 cells, calcium flux, dopamine EC80; stronger effect = lower value. activity change, negative = inhibition, % at 10 µM. 3.2% of 360,000 active; in the data active = activity change below about -30%; also: % is scaled to controls: 0 for no effect and ±100 for the full control effect
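Cells carrying a force-coupled, tetracycline-inducible human D1 receptor report calcium flux. Each well gets a 10 s baseline, compound with 180 s monitoring, then an EC80 dopamine stimulus with a second 180 s kinetic read.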
TRHR ag: qHTS for Small Molecule Agonists and Allosteric Enhancers of Human TRH Receptor: Primary Screen for Agonists. Thyrotropin-releasing hormone receptor (Homo sapiens), P34981. activation, % at 2 µM. TRHR cells, calcium flux fluo-8, FDSS agonist mode. 0.18% of 360,000 active; also: 0% is about no effect
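TRHR-expressing cells, plated overnight in medium with 10% serum, were loaded with fluo-8 calcium dye at room temperature. After a 10 s baseline, library compound was pin-added and calcium release was recorded kinetically (ex 480/em 530) as agonist response.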
* hit, by the source's call; ? = inconclusive; . = not tested or not shown; ! = not active in a repeat. Rule as the data show it, unless noted: active = activation above about 30%; inactive = the rest.

SMILES	D1 agonist	TRHR PAM	D1 potentiator	Glioma ERSR ind	D1 antagonist	TRHR ag
CCCN1C(=O)S/C(=C\c2ccc(N3CCOCC3)o2)C1=O	34*	11	10	-15%	14	20
COc1ccc(-n2nc(C(=O)NCC(=O)NCC3COc4ccccc4O3)c3ccccc3c2=O)c(OC)c1 (stereo unspecified)	2	33*	-8	-1%	15	0
CCCOc1ccc(C(=O)NNC(=S)NC(=O)c2ccccc2)cc1	197*	2	22	?	-11	38*
C=CCn1c(SCC(=O)Nc2ccc(OC)cc2)nnc1-c1cnccn1	1	7	32*	-4%	-9	0
COc1ccc(N2CCN(S(=O)(=O)c3ccc4c(c3)NC(=O)C(C)S4)CC2)cc1 (stereo unspecified)	14	-3	2	-3%	-38*	1
COc1cc(/C=C2/SC(=S)N(CC(=O)NC(C)(C)C)C2=O)cc(OC)c1OC	5	28	-5	-4%	-4	2
COc1ccccc1NS(=O)(=O)c1ccc(NC(=O)N2CCCCC2)cc1	4	5	-9	-7%	-46*	0
COc1ccc(N2CCN(C(=O)c3nc(SC)ncc3Cl)CC2)cc1	0	-1	1	-1%	-11	-1
O=C(NCC(c1cccnc1)N1CCN(c2ccccc2F)CC1)c1ccccc1 (stereo unspecified)	1	-13	-7	-4%	-32*	0
CCOc1ncccc1C(=O)OCC(=O)NCCCc1ccccc1	.	.	.	-1%	.	.
CC1=C(C(=O)Nc2ccccc2)C(CC(C)C)n2nc(SCc3ccccc3C)nc2N1 (stereo unspecified)	1	3	2	-3%	-16	0
C/C(=N\Nc1nccnc1Cl)c1ccc([N+](=O)[O-])cc1	0	1	-5	5%	-61*	-1
O=C(Nc1ccc(C(=O)O)cc1)Nc1cccc([N+](=O)[O-])c1	2	-7	-5	-2%	-3	0
CC1=CC(C)(C)Nc2ccc(Cc3ccc4c(c3)C(C)=CC(C)(C)N4)cc21	3	38*	7	-3%	70	0
Cc1[nH]c2ccccc2c1/C=C/c1c(C)[nH]c2ccccc12	.	.	.	-4%	.	.
CCCc1n[nH]c2c1C(=O)CC(C)(C)C2	2	14	33*	-2%	9	0
Cc1ccc(/C=N/NC(=O)Cn2nnc(N)n2)cc1	1	-22	-8	3%	-74*	0
O=C(COC(=O)CSc1ccc([N+](=O)[O-])cc1)NCc1ccco1	6	2	-5	-6%	-6	0
Cc1cccc(CSCCNC(=O)CN(c2ccccc2)S(=O)(=O)N(C)C)c1	30	-4	-7	.	-5	-1
CCN(C(=O)COC(=O)COc1ccc2c(c1)CCC2)c1c(N)n(Cc2ccccc2)c(=O)[nH]c1=O	4	1	-1	-2%	-7	0
CC(OC(=O)c1ccc(S(=O)(=O)N(C)C)cc1)C(=O)Nc1ccc(Cl)cn1 (stereo unspecified)	6	-3	0	-5%	-60*	-1
Cc1c(Cl)ccc2sc(N3CCN(C(=O)CS(=O)(=O)c4ccccc4)CC3)nc12	49*	1	-4	-2%	.	0
c1ccc(N2CCN(c3nc(NCc4ccco4)c4ccccc4n3)CC2)cc1	1	3	-16	-9%	-78*	0
CCCc1cc(=O)[nH]c(SCC)n1	.	.	.	-1%	.	.
COc1ccc(Oc2ccc(N/C=C3/CCCC3=O)cc2)cc1	2	0	-10	0%	-31*	0
SMILES	D1 agonist	TRHR PAM	D1 potentiator	Glioma ERSR ind	D1 antagonist	TRHR ag
CCOC(=O)c1cccc(NC(=O)c2cc(S(=O)(=O)N3CCCC3)cn2C)c1	3	-4	-2	-2%	-1	0
O=C(c1cnsn1)N1CCOc2ccc(C(O)C(c3ccccc3)c3ccccc3)cc2C1 (stereo unspecified)	.	.	.	-5%	.	.
CCN(CC)c1nc(C#N)nc(N2CCOCC2)n1	.	.	.	-3%	.	.
COc1cc(/C=N/NC(=O)c2sc3ccccc3c2Cl)ccc1OC(=O)c1ccc([N+](=O)[O-])cc1	1	-2	-5	0%	-38*	1
Cc1cc(C)c(OCC(=O)Nc2ccc3c(c2)OCO3)cc1C	124*	-2	18	6%	4	-1
Cc1c(C(=O)NCc2ccc(F)cc2)oc2ccc(S(=O)(=O)N3CCOCC3)cc12	4	1	2	-4%	28	1
CC1=NN(C(=O)c2ccc(Cl)cc2)C(O)(c2ccccc2)C1 (stereo unspecified)	2	1	-4	2%	4	0
C=C(C)c1cccc(C(C)(C)NC(=O)Nc2nncs2)c1	1	6	-1	-3%	-28	-1
O=C(c1ccccc1F)N1CCC(N2CCCCCC2)CC1	-3	7	-10	-3%	16	0
CCC[C@@H]1CC2=CC(=O)CC[C@]2(C)[C@H]2CC[C@@]3(C)[C@@H](CC[C@@]34CCC(=O)O4)[C@H]12	.	.	.	2%	.	.
Cc1ccccc1NC(=O)Cn1c(CCC(=O)O)ccc1-c1cccs1	4	3	-6	0%	-42*	0
Cc1ccc(OCC(=O)Nc2c(C)nn(-c3ccccc3)c2C)c(Br)c1	15	-3	-4	-2%	-37*	0
O=C(O)c1cccc(-c2noc(-c3ccccc3F)n2)c1	2	1	-3	.	20	-2
c1ccc(COc2ccc(OCCN3CCCC3)cc2)cc1	48*	-2	-7	-3%	1	2
CCN(CC)CCNC(=S)Nc1ccc2nc3n(c(=O)c2c1)CCCCC3	3	9	-3	-5%	-5	0
COc1ccc(-c2cn3cccnc3n2)cc1NC(=O)c1c(F)cccc1F	-1	1	-3	-1%	-35*	0
COc1ccc(NCC(=O)Nc2ccc(Br)cc2F)c(OC)c1	3	0	-2	-2%	0	1
CCCCCN(C(=O)COC(=O)c1ccc(C)cc1)c1c(N)n(CCCC)c(=O)[nH]c1=O	2	3	-2	-2%	-35*	1
O=C(CCCc1ccccc1)NC1CCSC1=O (stereo unspecified)	0	-3	2	0%	1	0
COc1ccc(NC(=O)Nc2c(C)n(C)n(-c3ccccc3)c2=O)cc1	-2	-3	-4	1%	-7	0
CCOc1ccc(NCc2cccn2-c2nnc(N3CCC(C(=O)NCCc4ccc(OCC)c(OCC)c4)CC3)s2)cc1	0	-13	-6	.	-13	0
COC(=O)CSc1nc2c(cnn2-c2ccc(F)cc2)c(=O)[nH]1	1	-9	-5	-1%	-33*!	0
